The text below walks through data of PubChem BioAssay (EPA / NIEHS).

Calls of active or inactive are those of the source. The calls were made as follows: active = hit-call score of the fitted dose curve at least 0.9, where 1 is the maximum; inactive = score below 0.9.

Settings in all cases: mRNA level, 48 h; actives raise or lower the signal
Read-out in assay [1]: adenosine kinase (ADK) gene, ADK (gene 132)
As to the kind of experiment: LTEA_HepaRG_ADK: Life Technologies and Expression Analysis (LTEA) Assay for adenosine kinase (ADK) gene using HepaRG (AID 2283471). In outline: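 Differentiated HepaRG cells dosed 48 h in serum-free induction medium, 0.5% DMSO vehicle, eight half-log concentrations from 100 uM, in duplicate. ADK mRNA by TaqMan qRT-PCR normalised to ACTB, GAPDH, POLR2A; bidirectional fit versus DMSO.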

Read-out in assay [2]: Alpha-fetoprotein (AFP) gene, AFP (gene 174)
As to the kind of experiment: LTEA_HepaRG_AFP: Life Technologies and Expression Analysis (LTEA) Assay for Alpha-fetoprotein (AFP) gene using HepaRG (AID 2283472). In outline: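 After a 48 h plating period, cells are moved to serum-free induction medium and dosed in duplicate (100 uM maximum, half-log dilutions, 0.5% DMSO) for another 48 h. Total RNA goes to TaqMan qRT-PCR; AFP signal is housekeeping-normalized.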

Read-out in a further assay: BCL2L11 (gene 10018)
As to the kind of experiment: LTEA_HepaRG_BCL2L11: Life Technologies and Expression Analysis (LTEA) Assay for Bcl-2 (BCL2L11) gene using HepaRG (AID 2283473). In outline:
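HepaRG, 48 h exposure, 8-pt half-log series from 100 uM in 0.5% DMSO, duplicates; qRT-PCR (Fluidigm TaqMan) for BCL2L11, housekeeping-normalized; bidirectional curve fit relative to DMSO baseline.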

Read-out in assay [3]: Apolipoprotein A-V (APOA5) gene, APOA5 (gene 116519)
As to the kind of experiment: LTEA_HepaRG_APOA5: Life Technologies and Expression Analysis (LTEA) Assay for Apolipoprotein A-V (APOA5) gene using HepaRG (AID 2283474). Summed up: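 HepaRG, 48 h chemical exposure in serum-free induction medium, 8-pt half-log series (top 100 uM), 0.5% DMSO vehicle, duplicates. Readout: APOA5 mRNA by qRT-PCR, housekeeping-normalized; bidirectional fit vs DMSO baseline.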

Read-out in assay [4]: Apoptosis regulator Bcl-2 (Homo sapiens) (UniProt P10415)
As to the kind of experiment: LTEA_HepaRG_BCL2: Life Technologies and Expression Analysis (LTEA) Assay for Bcl-2 gene using HepaRG (AID 2283475). Summed up: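 Expression change of BCL2 mRNA in HepaRG after 48 h dosing, quantified by TaqMan qRT-PCR against three endogenous controls. Concentration-response used eight points up to 100 uM, vehicle 0.5% DMSO.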

Read-out in assay [5]: Bcl-2 (BID) gene, BID (gene 637)
As to the kind of experiment: LTEA_HepaRG_BID: Life Technologies and Expression Analysis (LTEA) Assay for Bcl-2 (BID) gene using HepaRG (AID 2283476). Summed up:
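Gain or loss of BID expression is fitted relative to 0.5% DMSO vehicle. Human HepaRG liver cells received a 48 h chemical exposure over an eight-point concentration range.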

Read-out in a further assay: Caspase-3 (Homo sapiens) (UniProt P42574)
As to the kind of experiment: LTEA_HepaRG_CASP3: Life Technologies and Expression Analysis (LTEA) Assay for cysteine-aspartic acid protease (CASP3) using HepaRG (AID 2283477). In outline:
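HepaRG, 48 h exposure, 8 conc. (top 100 uM, half-log steps, duplicate), 0.5% DMSO vehicle; qRT-PCR of CASP3 transcript, housekeeping-normalised (ACTB/GAPDH/POLR2A); bidirectional curve fit vs DMSO baseline.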

Read-out in assay [6]: Cytochrome P450 (CYP24A1), CYP24A1 (gene 1591)
As to the kind of experiment: LTEA_HepaRG_CYP24A1: Life Technologies and Expression Analysis (LTEA) Assay for Cytochrome P450 (CYP24A1) using HepaRG (AID 2283478). Summed up:
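qRT-PCR read-out: CYP24A1 transcript levels normalized to three housekeeping genes, bidirectional curve fits against 0.5% DMSO baseline. Human HepaRG cells treated 48 h with chemicals at eight concentrations from 100 uM in half-log steps.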

Read-out in assay [7]: Cytochrome P450 (CYP1A2), CYP1A2 (gene 1544)
As to the kind of experiment: LTEA_HepaRG_CYP1A2: Life Technologies and Expression Analysis (LTEA) Assay for Cytochrome P450 (CYP1A2) using HepaRG (AID 2283479). In outline: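 HepaRG, 48 h exposure, top 100 uM, half-log 8-pt, 0.5% DMSO vehicle, duplicates. Readout: TaqMan qRT-PCR of CYP1A2 mRNA, housekeeping-normalized (ACTB/GAPDH/POLR2A). Gain/loss fit relative to DMSO baseline.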

Read-out in assay [8]: cysteine-aspartic acid protease (CASP8), CASP8 (gene 841)
As to the kind of experiment: LTEA_HepaRG_CASP8: Life Technologies and Expression Analysis (LTEA) Assay for cysteine-aspartic acid protease (CASP8) using HepaRG (AID 2283480). Summed up: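 Differentiated HepaRG cells in serum-free induction medium, 48 h exposure, eight-point half-log series from 100 uM in 0.5% DMSO, duplicates. CASP8 mRNA by qRT-PCR, normalized to ACTB, GAPDH, POLR2A; bidirectional fit versus DMSO.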

Read-out in assay [9]: Cytochrome P450 (CYP2B6), CYP2B6 (gene 1555)
As to the kind of experiment: LTEA_HepaRG_CYP2B6: Life Technologies and Expression Analysis (LTEA) Assay for Cytochrome P450 (CYP2B6) using HepaRG (AID 2283481). Summed up: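 Read-out is CYP2B6 mRNA by TaqMan qRT-PCR, normalized to three housekeeping genes and fitted bidirectionally against 0.5% DMSO baseline. Human HepaRG cells received test chemicals for 48 h, top concentration 100 uM, half-log dilutions.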

Read-out in assay [10]: Cytochrome P450 2C19 (Homo sapiens) (UniProt P33261)
As to the kind of experiment: LTEA_HepaRG_CYP2C19: Life Technologies and Expression Analysis (LTEA) Assay for CYP2C19 using HepaRG (AID 2283482). Summed up: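 HepaRG, 48 h chemical exposure, 8-pt half-log series from 100 uM in 0.5% DMSO, duplicates. Readout: CYP2C19 mRNA by TaqMan qRT-PCR, housekeeping-normalized. Bidirectional fit vs DMSO baseline; phenobarbital 1mM as induction control.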

Read-out in the next assay: CYP2C8 (gene 1558)
As to the kind of experiment: LTEA_HepaRG_CYP2C8: Life Technologies and Expression Analysis (LTEA) Assay for CYP2C8 using HepaRG (AID 2283483). In outline:
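Differentiated HepaRG cells in serum-free induction medium exposed 48 h in duplicate to 8 half-log concentrations from 100 uM in 0.5% DMSO. CYP2C8 mRNA by qRT-PCR normalized to ACTB, GAPDH, POLR2A; bidirectional fit versus DMSO.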

Read-out in a further assay: CYP2C9 (gene 1559)
As to the kind of experiment: LTEA_HepaRG_CYP2C9: Life Technologies and Expression Analysis (LTEA) Assay for CYP2C9 using HepaRG (AID 2283484). In outline: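 Differentiated human HepaRG cells in serum-free induction medium were exposed 48 h to chemicals in 8-point half-log series from 100 uM (0.5% DMSO), in duplicate. CYP2C9 mRNA was measured by qRT-PCR, normalized to ACTB/GAPDH/POLR2A, with bidirectional fitting versus DMSO.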

Read-out in a further assay: CYP2E1 (gene 1571)
As to the kind of experiment: LTEA_HepaRG_CYP2E1: Life Technologies and Expression Analysis (LTEA) Assay for CYP2E1 using HepaRG (AID 2283485). Summed up: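 Differentiated HepaRG cells were treated in duplicate for 48 h with chemicals in 0.5% DMSO, from 100 uM downward in half-log dilutions. RNA was then analysed by qRT-PCR for CYP2E1 induction or loss.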

Read-out in the next assay: CYP4A11 (gene 1579)
As to the kind of experiment: LTEA_HepaRG_CYP4A11: Life Technologies and Expression Analysis (LTEA) Assay for CYP4A11 using HepaRG (AID 2283486). In outline:
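CYP4A11 transcript levels were quantified by TaqMan qRT-PCR after HepaRG human liver cells were treated for 48 hours with test chemicals (top 100 uM, half-log dilutions, 0.5% DMSO). Gain or loss of signal was fitted relative to DMSO.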

Read-out in assay [11]: DNA damage-inducible transcript 3 (DDIT3), DDIT3 (gene 1649)
As to the kind of experiment: LTEA_HepaRG_DDIT3: Life Technologies and Expression Analysis (LTEA) Assay for DNA damage-inducible transcript 3 (DDIT3) using HepaRG (AID 2283488). In outline:
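Changes in DDIT3 transcript, in either direction relative to 0.5% DMSO vehicle, were quantified by TaqMan qRT-PCR after 48 h chemical exposure of HepaRG cells at 8 concentrations, maximum 100 uM.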

Read-out in assay [12]: Pro-epidermal growth factor (Homo sapiens) (UniProt P01133)
As to the kind of experiment: LTEA_HepaRG_EGF: Life Technologies and Expression Analysis (LTEA) Assay for Epidermal growth factor (EGF) using HepaRG (AID 2283489). In outline:
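qRT-PCR readout of EGF transcript after 48 h chemical exposure of HepaRG cells; eight concentrations from 100 uM down in half-log steps, duplicate wells, 0.5% DMSO vehicle. Bidirectional curve fitting against DMSO baseline.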

Read-out in assay [13]: Early growth response protein 1 (EGR1) transcription factor, EGR1 (gene 1958)
As to the kind of experiment: LTEA_HepaRG_EGR1: Life Technologies and Expression Analysis (LTEA) Assay for Early growth response protein 1 (EGR1) transcription factor using HepaRG (AID 2283490). In outline:
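Differentiated HepaRG cells in serum-free induction medium exposed 48 hours, duplicate, to 8 half-log concentrations up to 100 uM in 0.5% DMSO. EGR1 mRNA measured by TaqMan qRT-PCR, normalized to ACTB, GAPDH, POLR2A; bidirectional fit versus DMSO.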

Read-out in assay [14]: Cytochrome P450 3A4 (Homo sapiens) (UniProt P08684)
As to the kind of experiment: LTEA_HepaRG_CYP3A4: Life Technologies and Expression Analysis (LTEA) Assay for CYP3A4 using HepaRG (AID 2283487). Summed up:
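Differentiated HepaRG cells in serum-free induction medium exposed in duplicate for 48 h to 8 half-log concentrations up to 100 uM in 0.5% DMSO. CYP3A4 mRNA measured by qRT-PCR normalized to ACTB, GAPDH and POLR2A; bidirectional fit versus DMSO.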

Chain of Apoptosis regulator Bcl-2 (Homo sapiens) (P10415 whole entry, looked up): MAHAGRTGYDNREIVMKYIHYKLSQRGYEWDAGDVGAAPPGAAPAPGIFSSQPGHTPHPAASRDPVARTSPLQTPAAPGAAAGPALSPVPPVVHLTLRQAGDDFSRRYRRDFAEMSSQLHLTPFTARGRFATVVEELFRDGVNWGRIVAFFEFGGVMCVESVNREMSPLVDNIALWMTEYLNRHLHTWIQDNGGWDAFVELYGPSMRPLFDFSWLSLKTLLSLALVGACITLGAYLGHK
Chain of Caspase-3 (Homo sapiens) (P42574 whole entry, looked up): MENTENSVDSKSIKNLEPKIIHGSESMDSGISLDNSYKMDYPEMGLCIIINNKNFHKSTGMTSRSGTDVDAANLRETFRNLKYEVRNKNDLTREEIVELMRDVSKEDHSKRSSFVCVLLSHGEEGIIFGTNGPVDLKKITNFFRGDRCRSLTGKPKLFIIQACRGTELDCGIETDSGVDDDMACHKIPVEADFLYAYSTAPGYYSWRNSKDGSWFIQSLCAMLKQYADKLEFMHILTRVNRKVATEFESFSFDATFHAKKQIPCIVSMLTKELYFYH
Chain of Cytochrome P450 2C19 (Homo sapiens) (P33261 whole entry, looked up): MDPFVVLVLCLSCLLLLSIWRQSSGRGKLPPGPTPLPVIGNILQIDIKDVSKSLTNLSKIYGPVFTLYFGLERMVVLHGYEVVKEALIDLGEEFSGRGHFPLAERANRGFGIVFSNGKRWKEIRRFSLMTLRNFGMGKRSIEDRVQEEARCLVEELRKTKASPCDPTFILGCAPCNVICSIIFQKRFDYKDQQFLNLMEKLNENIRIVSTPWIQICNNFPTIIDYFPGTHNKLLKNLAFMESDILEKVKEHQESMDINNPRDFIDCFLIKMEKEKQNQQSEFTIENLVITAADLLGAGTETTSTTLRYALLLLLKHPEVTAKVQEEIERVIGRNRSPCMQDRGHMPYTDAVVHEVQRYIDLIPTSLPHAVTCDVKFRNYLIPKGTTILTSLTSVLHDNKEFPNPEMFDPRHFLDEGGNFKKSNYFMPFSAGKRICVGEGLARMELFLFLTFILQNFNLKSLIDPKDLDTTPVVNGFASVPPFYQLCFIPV
Chain of Cytochrome P450 3A4 (Homo sapiens) (P08684 whole entry, looked up): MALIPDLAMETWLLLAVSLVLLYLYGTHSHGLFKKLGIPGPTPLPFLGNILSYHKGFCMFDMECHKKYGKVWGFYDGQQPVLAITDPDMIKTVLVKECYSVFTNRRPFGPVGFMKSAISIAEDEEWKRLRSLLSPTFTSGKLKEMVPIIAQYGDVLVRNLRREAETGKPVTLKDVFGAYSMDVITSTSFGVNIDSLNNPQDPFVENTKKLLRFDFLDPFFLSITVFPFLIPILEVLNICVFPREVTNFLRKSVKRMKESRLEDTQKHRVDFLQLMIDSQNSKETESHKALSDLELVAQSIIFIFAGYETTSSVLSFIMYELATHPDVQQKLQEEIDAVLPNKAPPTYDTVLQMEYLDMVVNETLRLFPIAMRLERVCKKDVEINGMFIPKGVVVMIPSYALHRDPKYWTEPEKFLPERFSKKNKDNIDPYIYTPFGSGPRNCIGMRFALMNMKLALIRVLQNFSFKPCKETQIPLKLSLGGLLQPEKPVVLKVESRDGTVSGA

As for `CC(C)(C)CC(C)(C)c1ccc(O)c(-n2nc3ccccc3n2)c1`, the molecule was classed as inactive (in assay [1]; in assay [2]; with BCL2L11 (gene 10018); in [3]; in assay [4]; in [5]). The result (with Caspase-3 (Homo sapiens); in assay [6]; in [8]; with CYP2C8 (gene 1558); in the assay with CYP2C9 (gene 1559); in assay [11]) was inactive. Moreover, the call in assay [13] was inactive. The concentration at half-maximal activity (AC50) (in general, the concentration at which the activity in the assay is half-maximal) was 31.3 µM (active) in assay [7]; 13.1 µM (active) in [9]; 12.7 µM (active) in assay [10]; 58.2 µM (active) in the assay with CYP2E1 (gene 1571); 50 µM (active) with CYP4A11 (gene 1579); 50 µM (active) in assay [12].

Consider `CCCCCCCCCCCCCCCS(=O)(=O)Oc1ccccc1`, for which the molecule was called inactive (in assay [1]; in assay [2]; with BCL2L11 (gene 10018); in assay [3]; in assay [4]; in assay [5]). Further, the molecule was called inactive (in the assay with Caspase-3 (Homo sapiens); in [6]; in assay [8]; with CYP2C9 (gene 1559); in the assay with CYP4A11 (gene 1579); in assay [11]). In addition, the outcome in [12] and in [13] was inactive. The AC50 is 5.56 µM (active) in assay [7]; 3.1 µM (active) in [9]; 8.59 µM (active) in assay [10]; 7.61 µM (active) in the assay with CYP2C8 (gene 1558); 14.1 µM (active) with CYP2E1 (gene 1571); 9.56 µM (active) in [14].

As for `C#C[C@]1(O)CC[C@H]2[C@@H]3CCC4=CC(=O)CC[C@@H]4[C@H]3CC[C@@]21C`, the AC50 in assay [1] was 9.92 µM (active); in assay [3], 9.92 µM (active); in [9] it was 9.72 µM (active); in assay [10], 9.92 µM (active); with CYP2C8 (gene 1558), 6.29 µM (active); in the assay with CYP2E1 (gene 1571) it was 0.124 µM (active). Moreover, the AC50 was 0.0465 µM (active) in the assay with CYP4A11 (gene 1579) and 22.9 µM (active) in [12]. Besides, the call (in assay [2]; with BCL2L11 (gene 10018); in [4]; in [5]; in the assay with Caspase-3 (Homo sapiens); in [6]) was inactive. In addition, the result in [7], in assay [8], in assay [11] and in assay [13] was inactive.
